Screens as filed in PubChem BioAssay.
In the library only some 1.2% were active in any assay of this set; here they are far more common.
CIT2 TOR yeast: yeast TOR pathway CIT2-GFP modulation | AID 2029 | S. cerevisiae CIT2-GFP strain, flow cytometry, 3 h; 100 means same as DMSO wells | hit rate 0.065% among 320,000 | GFP response vs DMSO, % at 10 µM;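 active means GFP response relative to DMSO above a set limit, near the screen mean plus 3 SD, cut at about 150% in these data; inconclusive means Fewer than 70 cells measured for a yeast strain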;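 further: ratio of well median GFP fluorescence to mean of DMSO wells on the plate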
RPL19A-GFP yeast: alters RPL19A-GFP fluorescence in TOR pathway yeast screen | S. cerevisiae RPL19A-GFP strain, flow cytometry, 3 h; active compounds read low | percent response vs DMSO, % at 10 µM | hit rate 0.3% among 330,000;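 active means percent response vs DMSO below 50%; inconclusive means fewer than 70 events counted for the yeast strain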;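 further: median channel GFP fluorescence of the barcoded RPL19A-GFP strain; ratio of sample median GFP to plate DMSO average so 100% = DMSO; lower means less RPL19A-GFP as with rapamycin TOR inhibition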
AGP1 TOR yeast: yeast TOR pathway AGP1-GFP modulation. AID 2066. S. cerevisiae AGP1-GFP multiplex flow cytometry, 3 h; GFP as percent of DMSO wells. GFP response vs DMSO, % at 10 µM. hit rate 0.02% among 320,000;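 active means GFP response relative to DMSO above a set limit, near screen average plus 3 SD, cut at about 150% in these data; inconclusive means fewer than 70 cells counted for the yeast strain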;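 further: median GFP channel fluorescence of the gated AGP1 strain per well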
LAP4-GFP MLPCN: modulators of TOR pathway LAP4-GFP in S. cerevisiae; S. cerevisiae LAP4-GFP multiplex, flow cytometry GFP, 3 h; median GFP as percent of DMSO wells; GFP response vs DMSO, % at 10 µM; hit rate 0.34% among 320,000; AID 2023;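 active means GFP response vs DMSO above a set limit, about the screen mean plus 3 SD, cut at about 150% in these data; inconclusive means under 70 cell events counted for the yeast strain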
DSG3 Ab inh: inhibitors of pemphigus antibody binding to human desmoglein-3. P32926. DSG3-coupled beads, scFv-anti-DSG3-GFP binding, flow cytometry; active compounds read low. binding (percent of control), % at 10 µM. hit rate 0.48% among 310,000;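 active means binding more than 3 SD below its plate's average and above zero; inconclusive means below that plate limit but binding exactly zero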;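 further: hits lower antibody fragment binding to DSG3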
Target sequence (P32926 whole entry, looked up, the tested form may be a part): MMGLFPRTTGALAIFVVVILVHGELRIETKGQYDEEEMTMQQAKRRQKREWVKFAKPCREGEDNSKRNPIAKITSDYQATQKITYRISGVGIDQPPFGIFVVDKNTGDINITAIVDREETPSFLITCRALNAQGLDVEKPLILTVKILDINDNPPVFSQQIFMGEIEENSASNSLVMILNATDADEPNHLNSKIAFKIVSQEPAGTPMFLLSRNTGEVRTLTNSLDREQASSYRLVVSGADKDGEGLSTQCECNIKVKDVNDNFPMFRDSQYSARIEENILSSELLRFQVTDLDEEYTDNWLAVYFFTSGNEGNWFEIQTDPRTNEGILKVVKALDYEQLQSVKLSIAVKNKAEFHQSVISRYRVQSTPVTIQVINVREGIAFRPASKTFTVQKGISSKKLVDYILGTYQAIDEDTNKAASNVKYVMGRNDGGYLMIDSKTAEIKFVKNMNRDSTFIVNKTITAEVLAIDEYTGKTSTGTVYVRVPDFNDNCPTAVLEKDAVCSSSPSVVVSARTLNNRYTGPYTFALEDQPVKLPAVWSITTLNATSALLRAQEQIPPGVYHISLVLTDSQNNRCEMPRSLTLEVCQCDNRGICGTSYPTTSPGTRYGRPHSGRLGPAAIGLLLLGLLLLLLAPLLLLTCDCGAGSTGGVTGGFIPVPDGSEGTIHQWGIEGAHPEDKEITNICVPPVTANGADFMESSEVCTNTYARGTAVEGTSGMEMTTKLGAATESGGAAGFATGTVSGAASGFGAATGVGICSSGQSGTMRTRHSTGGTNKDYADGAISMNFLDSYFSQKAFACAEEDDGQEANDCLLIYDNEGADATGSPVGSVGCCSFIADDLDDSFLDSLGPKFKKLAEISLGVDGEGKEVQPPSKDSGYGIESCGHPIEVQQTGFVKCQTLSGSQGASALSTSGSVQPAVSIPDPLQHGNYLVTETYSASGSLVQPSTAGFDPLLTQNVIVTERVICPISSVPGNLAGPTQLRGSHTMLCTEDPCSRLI
MEP2 TOR yeast: yeast TOR pathway MEP2-GFP modulation; S. cerevisiae MEP2-GFP strain, flow cytometry GFP, 3 h; 100% = DMSO control level; GFP response vs DMSO, % at 10 µM; hit rate 0.51% among 330,000; AID 2016;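 active means GFP response versus DMSO above a set limit, roughly screen mean plus 3 SD, cut at about 180% in these data; inconclusive means fewer than 70 cells counted for a yeast strain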;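 further: median GFP fluorescence of the barcode-gated MEP2-GFP cells per well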
The depositor's hits bear a star; ? = inconclusive; · = no result shown; [ ] = another dose, or the depositor's remark.

SMILES	CIT2 TOR yeast	RPL19A-GFP yeast	AGP1 TOR yeast	LAP4-GFP MLPCN	DSG3 Ab inh	MEP2 TOR yeast
CC(Sc1nnc(N)s1)C(=O)Nc1ccc2c(c1)OCO2 (configuration not stated)	·	·	·	·	89*	·
COc1ccc(C)cc1NC(=O)n1ncc2cc(Cl)ccc21	98	107	101	99	101	92
Cc1ncc2c(n1)-c1cc(F)ccc1SC2	144	116	96	115	99	178*
c1ccc(-c2ccccc2OCCCN2CCCCCC2)cc1	99	103	107	98	97	98
CC(C)Cn1c(=O)c(C(=O)NCc2ccc3c(c2)OCO3)c(O)c2ccccc21	?	29*[may fluoresce violet]	?	?	101	?
COc1cccc(N=Nc2ccc3cccnc3c2O)c1	146	99	105	166*	94	112
COc1ccc(NC(=O)c2cc(S(=O)(=O)N3CCc4ccccc43)cn2C)cc1OC	98	99	95	102	64	102
CCC(=O)NC(=S)NNC(=O)c1ccc(OC)cc1	104	99	114	105	99	103
CSCCC(NC(=O)c1ccco1)C(=O)NNC(=O)c1n[nH]c(=O)c2ccccc12 (configuration not stated)	100	99	105	99	105	101
CCn1c(O)c(N=NC(=O)CNc2cccc(C)c2)c2ccccc21	?	74	15	90	83	525*[may fluoresce violet]
Cc1onc(-c2ccccc2)c1C(=O)N1CCC(C)CC1	122	83	134	160*	98	221*
Cc1cc(C)nc(SCC(=O)N/N=C/c2cccc([N+](=O)[O-])c2)n1	102	98	104	94	99	102
COc1ccc(/C=C2/SC(=O)N(CCNC(=O)C3CC(=O)N(Cc4ccccc4)C3)C2=O)cc1 (configuration not stated)	·	·	·	·	98	·
CC(=O)N1CCN(CC(=O)NC(=O)Nc2ccc3c(c2)OCCO3)CC1	97	99	107	110	118	103
O=[N+]([O-])c1cc(-c2csc(NC(CO)c3nc4ccccc4n3CCOCCO)n2)ccc1Cl (configuration not stated)	97	107	90	106	104	94
O=C(Nc1ccc(Cl)c(Cl)c1)N(CCCN1CCOCC1)Cc1cccnc1	?	50*[may fluoresce violet]	19	91	85	180*[may fluoresce violet]
COc1ccccc1-c1nnc(NC(=O)c2ccc(S(=O)(=O)N3CCCC3)cc2)o1	91	79	120	169*	·	98
COc1ccc2nc(NC(=O)CSc3nc4ccccc4o3)sc2c1	102	99	100	106	115	100
CCc1noc(C)c1C(=O)NNC(=O)COc1ccc(C)c(C)c1	100	103	102	106	96	104
CC(=O)c1ccc(N2CCN(C(=S)Nc3cccc(Cl)c3)CC2)cc1	104	108	107	100	60*	97
CCCCCC(=O)N1C[C@@H](O)[C@H](n2cc(-c3ccc(F)cc3)nn2)C[C@@H]1c1ccc(OC)cc1	·	·	·	·	79*	·
O=C(Nc1ccc2oc(-c3cccnc3)nc2c1)c1cc2ccccc2o1	97	98	94	108	103	119
Cc1cccc(-n2c(Cc3cc(=O)[nH]c(=O)[nH]3)nnc2SCC(=O)N2CCCCC2)c1	101	98	101	99	104	99
Cc1ccc2nc3nc(NCC4CCCO4)c(C(=O)NC4CCCC4)cc3c(=O)n2c1 (configuration not stated)	?	22*[may fluoresce violet]	?	85	87	267*[may fluoresce violet]
COc1cc(/C=C/C(=O)c2ccc([N+](=O)[O-])o2)ccc1O	?	70	32	232*[may fluoresce violet]	97	161
SMILES	CIT2 TOR yeast	RPL19A-GFP yeast	AGP1 TOR yeast	LAP4-GFP MLPCN	DSG3 Ab inh	MEP2 TOR yeast
Oc1ccc(-c2csc(-c3ccccc3)n2)cc1O	101	90	88	206*	123	97
COc1cccc(Sc2ccccc2/C=N/NC(N)=O)c1	102	103	105	105	38*	101
Cc1cc(C)c2c(N=NN3CCCCC3)[nH]nc2n1	169*	98	117	110	128	109
C[C@]12C=CC(=O)C=C1CCC1C2CC[C@@]2(C)C1CCC21OCCO1 (some centres not stated)	105	98	94	89	94	91
OCC[C@@H]1C[C@H](O)[C@@H](O)[C@@]2(CCCc3ccccc3O2)O1	96	97	103	98	106	106
C#CCNC(=O)C1=C[C@@H](c2ccc(Br)cc2)[C@H](CCCO)[C@@H](OCC)O1	102	96	105	94	101	105
CCOC(=O)c1c[nH]c2c(Cl)ccc(Cl)c2c1=O	97	96	95	101	·	93
COc1ccc(-c2csc(N(CC(C)C)C(=O)c3ccco3)n2)cc1	100	110	150*	100	111	106
C=CCN1CC(=O)N2C(C)c3[nH]c4ccccc4c3C[C@H]2C1=O (some centres not stated)	?	52	?	65	103	226*[may fluoresce violet]
CCc1ccc(-c2nc(CSCC(=O)N3CCN(c4ccccn4)CC3)c(C)o2)cc1	?	45*[may fluoresce violet]	19	98	·	177*[may fluoresce violet]
CN1CCN(C(=O)C(=O)c2cn(CC(=O)N3CCCCCC3)c3ccccc23)CC1	·	·	·	·	110	·
COCc1ccc(C(=O)Nc2cccc(S(=O)(=O)N(C)c3ccccc3)c2)cc1	105	99	104	102	28*	102
C[C@@H]1CN([C@H](C)CO)C(=O)CCCn2nncc2CO[C@H]1CN(C)Cc1ccc(O)cc1	·	·	·	·	31*	·
COC(=O)C(Cc1ccc(O)cc1)NC(=O)CCc1ccco1 (configuration not stated)	?	18*[may fluoresce violet]	?	?	110	?
